Where “and” joins values, the source holds several entries; their conditions need not be identical. Equal entries are not always repeated. Results filed as inconclusive are left out. Calls of active or inactive are those of the source. Unless noted, calls come from the whole dose curve; as a rule, active = well fitted curve in either direction with a large enough effect (not every such curve was filed as active); inconclusive = small, poorly fitted or top-dose-only effect, or another doubt; inactive = flat fitted curve, though single readings scatter.
Columns and labels:
[1] = AP1 Signaling Pathway (AID 357);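 note: ME-180 reporter cells stimulated with EGF at its EC50 level; % is set by controls: 0 for no effect and ±100 for the full control effect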
Outline: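 First, ME-180 AP-1-bla cells were cultured overnight at 37 °C in low-serum Opti-MEM. Next, titrated compounds with EC50 EGF were incubated 5 hours. Finally, CCF4 was added for 2.5 hours and the 460/530 nm ratio recorded.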

[2] = target: Cytochrome P450 1A2 (Homo sapiens) (UniProt P05177); assay: p450-cyp1a2 (AID 410; calls by dose curve; note: potency is the fitted concentration of half-maximal effect;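 for activity change, negative = inhibition: -100% = full effect of reference inhibitor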)
Outline: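 Inhibition was calculated relative to 57 uM furafylline (full inhibition). The reaction used human CYP1A2 at 20nM with Luciferin-ME at its Km, 100uM, driven by an NADPH-regenerating system for 60 min at room temperature.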

[3] = Cell Viability - BJ (AID 421; calls by dose curve;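 note: potency is the fitted concentration of half-maximal effect; cells exposed to compound for 40 hours at 37 °C before readout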); conditions: BJ fibroblast viability, qHTS
Outline: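 Cytotoxicity as drop in intracellular ATP (CellTiter-Glo, 20 min RT) after 40 hr compound exposure of BJ fibroblasts at 37 °C. Titrations scaled between DMSO and 100 uM tamoxifen, Hill-fitted for AC50.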

[4] = Cell Viability - Jurkat (AID 426;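 active = dose-dependent loss of cell ATP signal giving a full or clear fitted curve, ranked by lower potency value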; note: potency is the fitted concentration of half-maximal effect); conditions: qHTS
Outline: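 Seed 5000 Jurkat E6-1 cells/well; add compound; incubate 40 hr at 37 °C; add CellTiter-Glo; wait 20 min at room temperature; read luminescence. Fit concentration-response with Hill equation for AC50.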

[5] = Cell Viability - Hek293 (AID 427;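 active = compounds whose dose-response curve shows a full or clear partial loss of cell viability, called from curve shape rather than a numeric limit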;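 note: potency is the fitted concentration of half-maximal effect; cells exposed to compound for 40 hours at 37 °C before reading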); conditions: qHTS
Outline: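 Luminescent ATP content (CellTiter-Glo, 20 min at room temperature) was measured after a 40 hr, 37 °C compound exposure of HEK293 cells. AC50 values came from Hill-equation fits of qHTS concentration-response data normalized to DMSO and 100 uM tamoxifen.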

[6] = Cell Viability - HepG2 (AID 433; calls by dose curve;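 note: potency is the fitted concentration of half-maximal effect; potency for ATP loss meaning cytotoxicity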); conditions: qHTS
Outline: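 Cytotoxicity read as ATP loss (CellTiter-Glo luminescence) after 40 hr compound exposure of HepG2, 1500 cells/well, 37 °C. AC50 by Hill equation; 0% set by DMSO, 100% inhibition by 100 uM tamoxifen.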

[7] = Cell Viability - MRC5 (AID 434; calls by dose curve;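 note: potency is the fitted concentration of half-maximal effect; potency reflects cytotoxicity seen as loss of intracellular ATP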); conditions: MRC5 lung fibroblast viability, qHTS
Outline: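 MRC5 normal human lung fibroblasts, 1500 cells/well, exposed to compound for 40 hr at 37 C. Cellular ATP was read by CellTiter-Glo luminescence; data normalized to DMSO and 100 uM tamoxifen, with AC50 from Hill fits.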

[8] = Cell Viability - SK-N-SH (AID 435; calls by dose curve; note: potency is the fitted concentration of half-maximal effect); conditions: SK-N-SH neuroblastoma cell viability qHTS
Outline: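 qHTS cytotoxicity: CellTiter-Glo ATP luminescence after 40 h compound exposure of human neuroblastoma SK-N-SH cells at 37 °C. AC50 derived by Hill-equation fitting, with DMSO as basal and 100 uM tamoxifen as full inhibition.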

[9] = NFAT Signaling Pathway (AID 444);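 note: carbachol stimulus at about its EC50 of 1 µM final; % is set by controls: 0 for no effect and ±100 for the full control effect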
Outline: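 Jurkat cells with NFAT-driven β-lactamase reporter and co-expressed M1 receptor, stimulated with carbachol (final 1 uM, ~EC50), compound titration, 5 h at 37 °C. CCF4 loaded 1 h at RT; 460/530 nm ratio gave %activity and AC50.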

[10] = Stat Signaling Pathway (AID 446); conditions: ME-180 SIE beta-lactamase reporter, IL-6 stimulated, 5 h;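 note: ME-180 cervical cancer cells given 40 pM IL-6 alongside compound; SIE-controlled beta-lactamase reporter measured as 460/530 nm FRET emission ratio; % is set by controls: 0 for no effect and ±100 for the full control effect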
Outline: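 Reporter line: ME-180 cervical carcinoma, SIE-beta-lactamase. Treatment: compound with 40 pM IL-6, 5 hrs, 37 C, in low-serum OPTI-MEM with 10 mM HEPES pH 7.3. Detection: 460/530 nm fluorescence.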

[11] = target: Glucocorticoid receptor (Homo sapiens) (UniProt P04150); assay: GR-GFP Redistribution (AID 450;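 active = compounds whose dose series gives a full or clear partial fitted curve of increased nuclear translocation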; note: potency is the fitted concentration of half-maximal effect); conditions: U2OS GR-GFP nuclear translocation, laser cytometry, 2 h
[12] = target: Mitogen-activated protein kinase 10 (Mus musculus) (UniProt Q61831); assay: JNK3 AlphaScreen Assay (AID 530);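 note: kinase came from lysate of stimulated human HepG2 cells; signal reports phosphorylation of biotinylated GST-cJun 1-79 at Ser73 with 10 µM ATP; % is set by controls: 0 for no effect and ±100 for the full control effect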
Outline: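 qHTS format: compounds tested as titrations against IL-1beta/TNF-alpha-activated HepG2 lysate JNK3 with biotin-GST-cJun substrate and 10 uM ATP at room temperature. Loss of anti-phospho-cJun AlphaScreen signal indicates inhibition.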

[13] = Cell Viability - N2a (AID 540; active = well fitted curve in the direction sought with a large enough effect; an effect the other way counts as inactive or inconclusive;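 note: plate controls were DMSO alone for no effect and tamoxifen control for full effect; nearly all actives have a fitted effect of over 45% in size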); conditions: N2a mouse neuroblastoma cell viability; activity change, negative = cytotoxicity: at 92.2 µM (top of the series)
Outline: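 First, 1500 N2a cells per well incubate 5 hr at 37 °C; next, compounds are added and incubated 40 hr at 37 °C; finally CellTiter-Glo is added and luminescence read after 20 min, with AC50 derived by Hill modeling.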

[14] = Cell Viability - NIH 3T3 (AID 541; active = well fitted curve in the direction sought with a large enough effect; an effect the other way counts as inactive or inconclusive;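 note: plate controls were DMSO alone for no effect and tamoxifen positive control for full effect; nearly all actives have a fitted effect of over 25% in size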); conditions: NIH 3T3 cell viability, qHTS; at 92.2 µM (top of the series)
Outline: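 AC50 values reflect concentration-dependent loss of intracellular ATP in NIH 3T3 cells after 40 hr treatment in complete culture medium, quantified by luciferase-based luminescence.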

[15] = Cell Viability - HUV-EC-C (AID 542; active = well fitted curve in the direction sought with a large enough effect; an effect the other way counts as inactive or inconclusive; note: nearly all actives have a fitted effect of over 35% in size; note: potency is the fitted concentration of half-maximal effect)
Outline: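 Decrease in cellular ATP, quantified by luciferase luminescence, reflects toxicity in normal human vascular endothelial HUV-EC-C cells given compound for 40 hr in complete culture medium. Values are AC50s from concentration-response curves.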

[16] = Cell Viability - H-4-II-E (AID 543; active = well fitted curve in the direction sought with a large enough effect; an effect the other way counts as inactive or inconclusive; note: nearly all actives have a fitted effect of over 35% in size; note: potency is the fitted concentration of half-maximal effect)
Outline: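 Here, cytotoxicity is measured in the rat hepatoma line H-4-II-E as loss of intracellular ATP after 40 hr compound treatment, detected by luciferase luminescence.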

[17] = Cell Viability - SH-SY5Y (AID 544; active = well fitted curve in the direction sought with a large enough effect; an effect the other way counts as inactive or inconclusive;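 note: 0% = DMSO alone and -100% = 100 µM tamoxifen; nearly all actives have a fitted effect of over 55% in size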); conditions: SH-SY5Y neuroblastoma cell viability; viability change, negative = cytotoxic: at 92.2 µM (top of the series)
Outline: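 Cytotoxicity is scored as a concentration-dependent fall in intracellular ATP in human SH-SY5Y cells treated 40 hr in complete culture medium. Potency is expressed as AC50 from a Hill equation fit.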

[18] = Cell Viability - Mesenchymal (AID 546; active = well fitted curve in the direction sought with a large enough effect; an effect the other way counts as inactive or inconclusive;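 note: cells exposed to compound for 40 hours before reading; 0% = DMSO only and -100% = 100 µM tamoxifen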); conditions: mesenchymal cells viability, qHTS; activity change, negative = cytotoxicity: at 91.7 µM (top of the series)
Outline: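 Human kidney mesenchymal cells from normal renal glomeruli, 1000 cells/well, rested 5 hr at 37 °C, then treated 40 hr at 37 °C in complete medium. Cellular ATP read by CellTiter-Glo luminescence; AC50 from Hill-equation fits.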

[19] = target: 3',5'-cyclic-AMP phosphodiesterase 4B (Homo sapiens) (UniProt Q07343); assay: qHTS Assay for Inhibitors of PDE-IV (AID 607; active = well fitted activation curve with a large enough effect in the main read-out, with a control signal flat, not every such curve was filed as active; note: % of control where 0% means no effect)
Outline: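 Cell-based read-out of cAMP via a modified cyclic nucleotide-gated channel and membrane potential dye (535/590 nm) in HEK293 cells expressing PDE4 endogenously. Compounds tested up to 22.9 uM final; 100 uM RO 20-1724 reference.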

[20] = target: Lysosomal acid glucosylceramidase (Homo sapiens) (UniProt P04062); assay: Glucocerebrosidase-p2 (AID 348; in the data active = potency below about 10 µM; note: potency is the fitted concentration of half-maximal effect); conditions: purified GBA, blue fluorogenic substrate, 40 min
Outline: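 Compounds titrated from 0.6 nM upwards against 0.2 nM enzyme in pH 5.9 citric acid/KH2PO4, taurocholate, tween-20; blue fluorogenic substrate 80 uM, 40 min room temperature, stopped and read Ex 365/Em 440 for AC50.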

Chain of Glucocorticoid receptor (Homo sapiens) (P04150 whole entry, looked up): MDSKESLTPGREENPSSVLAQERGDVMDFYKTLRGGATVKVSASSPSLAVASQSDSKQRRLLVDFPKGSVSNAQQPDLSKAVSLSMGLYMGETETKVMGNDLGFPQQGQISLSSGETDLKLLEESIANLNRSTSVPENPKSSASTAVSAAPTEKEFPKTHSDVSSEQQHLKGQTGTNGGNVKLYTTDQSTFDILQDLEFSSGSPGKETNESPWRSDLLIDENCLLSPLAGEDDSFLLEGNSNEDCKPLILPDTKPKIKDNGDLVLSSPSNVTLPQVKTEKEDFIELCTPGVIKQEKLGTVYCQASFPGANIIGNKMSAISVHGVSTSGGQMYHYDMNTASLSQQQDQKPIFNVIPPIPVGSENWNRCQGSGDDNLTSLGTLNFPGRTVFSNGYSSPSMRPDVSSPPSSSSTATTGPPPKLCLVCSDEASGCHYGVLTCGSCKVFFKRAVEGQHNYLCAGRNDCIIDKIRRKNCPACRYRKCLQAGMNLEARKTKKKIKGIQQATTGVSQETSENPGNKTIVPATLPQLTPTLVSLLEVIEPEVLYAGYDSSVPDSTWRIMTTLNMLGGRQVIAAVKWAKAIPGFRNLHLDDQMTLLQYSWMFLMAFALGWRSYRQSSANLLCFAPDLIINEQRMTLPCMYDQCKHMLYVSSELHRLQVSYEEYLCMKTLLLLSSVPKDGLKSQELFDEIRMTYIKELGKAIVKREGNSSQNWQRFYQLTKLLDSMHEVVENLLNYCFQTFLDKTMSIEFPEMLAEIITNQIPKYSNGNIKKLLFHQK
Chain of Cytochrome P450 1A2 (Homo sapiens) (P05177 whole entry, looked up): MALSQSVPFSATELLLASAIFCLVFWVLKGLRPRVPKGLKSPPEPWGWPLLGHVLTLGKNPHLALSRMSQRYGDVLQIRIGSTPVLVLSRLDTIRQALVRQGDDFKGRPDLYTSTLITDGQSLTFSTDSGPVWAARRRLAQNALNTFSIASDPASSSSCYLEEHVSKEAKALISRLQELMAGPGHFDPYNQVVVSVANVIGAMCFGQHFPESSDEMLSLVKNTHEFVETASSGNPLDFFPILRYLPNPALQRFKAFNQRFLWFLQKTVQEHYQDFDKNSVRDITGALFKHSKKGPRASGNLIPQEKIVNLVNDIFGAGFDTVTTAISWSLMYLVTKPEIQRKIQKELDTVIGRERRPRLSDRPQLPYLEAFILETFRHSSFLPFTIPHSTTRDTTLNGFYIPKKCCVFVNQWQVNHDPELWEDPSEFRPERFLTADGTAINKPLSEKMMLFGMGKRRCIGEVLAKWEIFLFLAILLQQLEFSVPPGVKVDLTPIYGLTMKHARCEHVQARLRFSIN
Chain of 3',5'-cyclic-AMP phosphodiesterase 4B (Homo sapiens) (Q07343 whole entry, looked up): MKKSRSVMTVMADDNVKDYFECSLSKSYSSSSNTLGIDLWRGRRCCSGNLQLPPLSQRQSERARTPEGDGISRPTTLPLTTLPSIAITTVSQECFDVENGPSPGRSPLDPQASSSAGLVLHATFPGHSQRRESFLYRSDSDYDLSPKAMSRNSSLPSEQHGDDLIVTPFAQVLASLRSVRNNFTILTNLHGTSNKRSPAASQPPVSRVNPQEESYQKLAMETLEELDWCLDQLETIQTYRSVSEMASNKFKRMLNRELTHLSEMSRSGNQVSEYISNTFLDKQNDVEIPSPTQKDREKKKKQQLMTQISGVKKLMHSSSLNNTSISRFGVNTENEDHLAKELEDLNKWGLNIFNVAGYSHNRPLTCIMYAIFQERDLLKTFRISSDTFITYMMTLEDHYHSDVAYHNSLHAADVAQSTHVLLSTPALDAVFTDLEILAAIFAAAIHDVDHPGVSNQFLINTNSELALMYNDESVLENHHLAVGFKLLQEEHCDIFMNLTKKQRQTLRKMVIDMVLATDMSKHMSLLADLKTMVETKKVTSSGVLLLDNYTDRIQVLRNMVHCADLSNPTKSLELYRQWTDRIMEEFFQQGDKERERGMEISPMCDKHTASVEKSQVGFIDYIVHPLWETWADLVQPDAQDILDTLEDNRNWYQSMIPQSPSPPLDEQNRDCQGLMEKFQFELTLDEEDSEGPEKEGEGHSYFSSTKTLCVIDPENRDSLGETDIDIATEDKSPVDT
Chain of Lysosomal acid glucosylceramidase (Homo sapiens) (P04062 whole entry, looked up): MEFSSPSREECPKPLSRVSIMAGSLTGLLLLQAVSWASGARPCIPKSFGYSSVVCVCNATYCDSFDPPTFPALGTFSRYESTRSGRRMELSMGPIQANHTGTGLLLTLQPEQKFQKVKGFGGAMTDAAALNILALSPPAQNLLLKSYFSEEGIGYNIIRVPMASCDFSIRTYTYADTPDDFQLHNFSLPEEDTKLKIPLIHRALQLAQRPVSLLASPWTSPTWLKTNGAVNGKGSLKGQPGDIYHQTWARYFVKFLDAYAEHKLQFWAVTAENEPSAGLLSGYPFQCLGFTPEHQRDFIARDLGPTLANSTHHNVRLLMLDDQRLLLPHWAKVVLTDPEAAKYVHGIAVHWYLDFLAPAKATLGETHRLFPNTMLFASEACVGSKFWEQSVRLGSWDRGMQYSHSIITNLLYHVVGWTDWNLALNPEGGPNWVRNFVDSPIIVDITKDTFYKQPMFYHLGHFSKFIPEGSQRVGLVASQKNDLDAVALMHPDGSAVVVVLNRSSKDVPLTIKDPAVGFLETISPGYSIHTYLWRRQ

CCCNC(=O)NS(=O)(=O)c1ccc(Cl)cc1
inactive: outcome [1] | Potency [2] | Potency [3] > 92 µM | Potency [4] > 92 µM | Potency [5] > 92 µM | Potency [6] > 92 µM | Potency [7] > 92 µM | Potency [8] > 92 µM | outcome [9] | activity, negative = inhibition ([10]; at 17.2 µM (top of the series)) -8.89% and -0.985% | activity, negative = inhibition ([10]; at 38 µM (top of the series)) -1.14% | Potency [11] > 46 µM and > 20.6 µM | outcome [12] | Potency [13] | activity change, negative = cytotoxicity [14] 4.29% | Potency [15] | Potency [16] | Potency [17] | Potency [18] | outcome [19]

CC(C)OC(=O)C(C)(C)Oc1ccc(C(=O)c2ccc(Cl)cc2)cc1
active: Potency [2] 12.6 µM and 5.01 µM
inactive: outcome [1] | Potency [11] > 46 µM and > 20.6 µM | outcome [19]

C[N+](C)(C)CCCCCC[N+](C)(C)C
inactive: outcome [1] | Potency [2] | outcome [9] | activity, negative = inhibition ([10]; at 17.2 µM (top of the series)) 8.45% | activity, negative = inhibition ([10]; at 38 µM (top of the series)) 9.91% | outcome [12] | outcome [19]

CC(=O)CCCCn1c(=O)c2c(ncn2C)n(C)c1=O
active: Potency [2] 31.6 µM and 12.6 µM
inactive: outcome [1] | outcome [9] | activity, negative = inhibition ([10]; at 17.2 µM (top of the series)) -10.5% | activity, negative = inhibition ([10]; at 38 µM (top of the series)) 9.49% | Potency [11] > 46 µM and > 20.6 µM | outcome [12] | outcome [19]

O=C1NC(=O)C(c2ccccc2)(c2ccccc2)N1
inactive: outcome [1] | Potency [2] | Potency [3] > 92 µM | Potency [4] > 92 µM | Potency [5] > 92 µM | Potency [6] > 92 µM | Potency [7] > 92 µM | Potency [8] > 92 µM | outcome [9] | activity, negative = inhibition ([10]; at 17.2 µM (top of the series)) -0.146% | activity, negative = inhibition ([10]; at 38 µM (top of the series)) -3.08% | Potency [11] > 46 µM and > 20.6 µM | outcome [12] | Potency [13] | activity change, negative = cytotoxicity [14] -17.5% | Potency [15] | Potency [16] | Potency [17] | Potency [18] | outcome [19]

CCN(CC)C(=O)c1ccc(O)c(OC)c1
active: Potency [2] 12.6 µM
inactive: outcome [1] | outcome [9] | activity, negative = inhibition ([10]; at 17.2 µM (top of the series)) 4.07% and -1.09% | activity, negative = inhibition ([10]; at 38 µM (top of the series)) -11.7% | Potency [11] > 46 µM and > 20.6 µM | outcome [12] | outcome [19]

O=C1NCC2(CCN(CCc3ccccc3)CC2)O1
inactive: outcome [1] | Potency [2] | outcome [9] | activity, negative = inhibition ([10]; at 17.2 µM (top of the series)) 8.61% | activity, negative = inhibition ([10]; at 38 µM (top of the series)) 4.62% | Potency [11] > 46 µM and > 20.6 µM | outcome [12] | outcome [19]

CC/C(=C(\c1ccccc1)c1ccc(OCCN(C)C)cc1)c1ccccc1
inactive: outcome [1] | outcome [9] | activity, negative = inhibition ([10]; at 17.2 µM (top of the series)) 14.2% | activity, negative = inhibition ([10]; at 38 µM (top of the series)) 2.62% | Potency [11] > 46 µM and > 20.6 µM | outcome [12]
active: Potency [4] 31.5 µM | Potency [6] 46.2 µM | Potency [7] 60.3 µM | Potency [8] 49.1 µM | activity change, negative = cytotoxicity [13] -117% | Potency [15] 50.1 µM | Potency [16] 50.1 µM | viability change, negative = cytotoxic [17] -99.3% | activity change, negative = cytotoxicity [18] -91.4%

C[N+](C)(C)CC(=O)O
inactive: outcome [1] | Potency [2] | outcome [9] | activity, negative = inhibition ([10]; at 38 µM (top of the series)) -8.86% | outcome [12] | outcome [19]

c1cc(-c2sc(-c3ccncc3)c(-c3ccncc3)c2-c2ccncc2)ccn1
inactive: Potency [20] > 11.4 µM | outcome [1] | outcome [9] | activity, negative = inhibition ([10]; at 7.69 µM (top of the series)) 7.72% | Potency [11] > 46 µM | activity change, negative = inhibition [12] -6.48% [at 11.4 µM] | outcome [19]
active: Potency [2] 3.16 µM
